Screening data from PubChem BioAssay.
The entries come from a sample that favours hits as a whole.
Dicer inh – human Dicer pre-microRNA cleavage inhibition; z-score at 25 µM; cat-ELCCA pre-miR-21 Dicer processing, chemiluminescence; hits give high values; Q9UPY3; 47,000 compounds, 6% hits; in the data active means z-score above about 3, passing the limit was not always enough;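 further: higher signal means more uncleaved substrate so more Dicer inhibition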
Hits are given with their value; - = inactive.

SMILES	Dicer inh
CCc1ccc(C2C(C(=O)OCCOC)=C(C)N=C3SCCC(=O)N32)cc1 (stereo not given)	-
CN1CCC(=NOC(=O)Nc2ccc(Cl)cc2)CC1	-
c1ccc2c(c1)nc(NCc1ccc3c(c1)OCO3)n2CCN1CCOCC1	-
CCC(C)NC(=O)CN1C(=O)c2ccccc2S1(=O)=O (stereo not given)	-
COC(=O)c1cccc(CO/N=C(\C)c2ccc(Cl)c(Cl)c2)c1	-
CCOC(=O)c1oc2ccc(OC)cc2c1CSc1ccccn1	4
Cc1nnc(NC(=O)CSc2ccccn2)s1	-
CCOC(=O)N1CCc2c(sc(N)c2C#N)C1	-
COc1ccc(OCc2nc(C#N)c(N3CCC(C(N)=O)CC3)o2)cc1	-
N#Cc1nc(COc2cccc(Cl)c2)oc1NCc1ccco1	-
Clc1ccc(-c2csc(Nc3ccccc3)n2)cc1	-
COc1cc(/C=C/C(=O)NCC(=O)O)cc(Br)c1OC	-
N#CCC(=O)c1cccc(C(F)(F)F)c1	-
COC(=O)c1sc2cc(-c3ccc(F)cc3)sc2c1C	3.8
CC1CCc2c(sc3nnn(CC(=O)NC4CCCCC4)c(=O)c23)C1 (stereo not given)	-
O=S(=O)(NC1CCN(Cc2ccccc2)CC1)c1cccc(C(F)(F)F)c1	3
Cc1cc(OC(=O)c2ccc([N+](=O)[O-])cc2)c(Cl)c(C)c1Cl	-
O=C(NCCO)C(=O)Nc1ccc(Br)cc1	-
COc1ccc(OC)c(C2C(C#N)=C3N=C(N)c4ccccc4N3C3=C2C(=O)CC(C)(C)C3)c1 (stereo not given)	4.76
COc1ccc(Nc2nc(-c3ccccn3)cs2)cc1	6.4
COc1ccc(-n2nnnc2SCC(=O)O)cc1	-
COC(=O)C1=C(C)NC2=C(C(=O)CC(c3ccccc3)C2)C1c1ccc(OC(C)=O)c(OC)c1 (stereo not given)	-
COc1nc(-c2ccc(Cl)cc2)ccc1-c1noc(COc2ccccc2)n1	-
O=[N+]([O-])c1cccc(-c2noc(CSC3=NCCN3Cc3ccccc3)n2)c1	-
CN(C)C(=O)N1CCN(C(=O)c2ccco2)CC1	3.1
SMILES	Dicer inh
CCCOc1cccc(C2CCCCN(C)C2=O)c1 (stereo not given)	-
CC(C)(C)SC(=S)SCC(=O)c1ccc(Cl)c(Cl)c1	-
COc1ccc(-c2cc(-c3ccccc3)n3ncnc3n2)cc1	-
Cc1nnc(Nc2ccccc2Cl)[nH]c1=O	-
CCOC(=O)Nc1ccccc1C(=O)OC	5.4
c1ccc(Cn2nnc3c(N4CCN(c5ccccc5)CC4)ncnc32)cc1	-
COC(=O)C1=C(C)Nc2nc3ccccc3n2C1c1ccc(OCc2ccccc2)cc1 (stereo not given)	-
O=C(CC1Sc2ccccc2NC1=O)Nc1ccccc1Cl (stereo not given)	-
O=C(CS(=O)(=O)c1ccc(Cl)cc1)c1ccccc1	-
Nc1cccc(C2=Nc3cccc4cccc(c34)N2)c1	3.2
CCOc1ccc(-c2c[n+]3c(n2Cc2ccccc2)SCCC3)cc1	-
CC1(C)CC(=O)C2=C(C1)NC1=C(C(=O)CC(C)(C)C1)C2c1ccc(Cl)c(Cl)c1	-
O=C(Nc1cc(-c2ccccc2)nn1-c1ccccc1)c1ccccc1Cl	-
CCOC(=O)c1c(C)nn(-c2ccc(NC(=O)Nc3cccc(Cl)c3C)cc2)c1C	-
O=C(O)CN1C(=O)CC(Cc2ccc(Br)cc2)C1=O (stereo not given)	-
COc1ccc(-c2ccc(-c3noc(-c4cccc(OC)c4)n3)c(OC)n2)cc1	-
CC(C)S(=O)(=O)c1csc(C(N)=O)c1Cl	-
N#Cc1nn(-c2ccccc2)c(=O)n(Cc2ccccc2)c1=O	-
NS(=O)(=O)c1cc(Cl)ccc1Cl	-
COc1ccc(N2CCN(c3oc(COc4ccc(F)cc4)nc3C#N)CC2)cc1	-
O=S(=O)(CS(=O)(=O)c1cccc(Cl)c1)c1cccc(Cl)c1	-
O=C1C2C3C=CC(C3)C2C(=O)N1c1ccc(Cc2ccc(N3C(=O)C4C5C=CC(C5)C4C3=O)cc2)cc1 (stereo not given)	-
C/C(=N\Nc1c(Cl)cc(Cl)cc1Cl)c1oc(C)nc1C	3.16
CCc1oc(C(=O)O)cc1CN(CC)CC	-
C=CCOC(=O)c1sc(N2C(=O)c3oc4ccccc4c(=O)c3C2c2ccc(C)cc2)nc1C (stereo not given)	-
SMILES	Dicer inh
Cc1noc(C)c1-c1nc(CSc2n[nH]c(=O)n2C(C)c2ccccc2)no1 (stereo not given)	-
O=C(Nc1ccc(F)cc1)Nc1nc(-c2ccc(F)c(F)c2)cs1	3
Cc1[nH]n(-c2ccccc2)c(=O)c1N=Nc1c(C)n(C)n(-c2ccccc2)c1=O	-
CC1=C(C#N)C(c2ccc(-c3ccccc3)cc2)C2=C(CCCC2=O)N1 (stereo not given)	-
CCc1nn2cc(C(C)(C)C)nc2s1	-
CCN(CC)Cc1cc(C(C)C)c(O)c(C(C)C)c1	4.1
COC(=O)c1ccc(-c2nc(-c3cc(C)nc4ccccc34)no2)cc1	-
Cc1nn2c(c1-c1ccccc1)N=C(c1ccco1)CC2c1ccco1 (stereo not given)	3.31
CC1(C)c2ccccc2-n2c1cc(O)c(Cc1ccccc1)c2=O	-
O/N=C1/c2ccccc2CCC1Cn1ccnc1 (stereo not given)	-
Cc1ccc(Nc2cc(C)nc3ccc(C)cc23)cc1	-
O=C(CCc1nc(-c2ccc(Cl)cc2)no1)NNC(=S)NCCc1ccccc1	-
Cc1ccc(NS(=O)(=O)c2cc(Cl)c(Cl)cc2Cl)c(N)c1	8.3
Cc1ccc(C(=O)CC2(O)C(=O)Nc3c(C)cccc32)cc1 (stereo not given)	-
Cc1cc(C)c(S(=O)(=O)Nc2nc3ccccc3s2)c(C)c1	-
CC(=S)c1ncc(C(F)(F)F)cc1N(C)C	-
Nc1ccc(Sc2ccc(N)cc2C(=O)O)c(C(=O)O)c1	-
CC(C)c1ccc(C2CC(=O)Oc3c2c(=O)n(C)c2ccccc32)cc1 (stereo not given)	-
COc1ccccc1Nc1cccccc1=O	-
COc1ccccc1CN1CCN(Cc2ccc3c(c2)OCO3)CC1	4.2
CCCN(c1nc(C)cc(OC)n1)S(=O)(=O)c1ccccc1Cl	6.1
COc1ccccc1N1CCN(S(=O)(=O)c2ccc(-c3ccno3)s2)CC1	-
COc1ccc2oc(C)c(C(O)c3cc4ccccc4o3)c2c1 (stereo not given)	-
CCCCCNc1nc(-c2ccccc2)c2c(c1C#N)CC(C)(C)OC2	-
CC(C)(C)C(=O)C(C#N)=C1SCCS1	-
CCOC(=O)c1sc(SC)c(C(C)O)c1C (stereo not given)	3.9
COC(=O)CS/C(=C(\C=N\O)c1ccccc1)C(F)(F)F	-
O=C(Nc1ccc(OC(F)(F)F)cc1)Nc1nc(-c2ccc(F)c(F)c2)cs1	-
O=C(NCc1ccccc1)c1ncc(C(F)(F)F)cc1Cl	-
CCOC(=O)C1CCCN(C(=O)Cn2cnc3c2c(=O)n(C)c(=O)n3C)C1 (stereo not given)	7.17
